# Test results reported in PubChem BioAssay (EPA / NIEHS).
# Activity calls are given as the source filed them. How the source made its calls: active means hit-call score of the fitted dose curve at least 0.9, where 1 is the maximum; inactive means score below 0.9.
# Legend:
# [1] = target: Paired box protein Pax-6 (Homo sapiens) (UniProt P26367); experiment: ATG_Pax6_CIS: Attagene CIS-FACTORIAL HepG2 Assay for human Paired Box 6 (PAX6) (AID 2282956); conditions: HepG2 CIS-FACTORIAL PAX6 reporter transcription, RNA readout; actives raise or lower the signal
# Sequence of Paired box protein Pax-6 (Homo sapiens) (P26367 whole entry, looked up): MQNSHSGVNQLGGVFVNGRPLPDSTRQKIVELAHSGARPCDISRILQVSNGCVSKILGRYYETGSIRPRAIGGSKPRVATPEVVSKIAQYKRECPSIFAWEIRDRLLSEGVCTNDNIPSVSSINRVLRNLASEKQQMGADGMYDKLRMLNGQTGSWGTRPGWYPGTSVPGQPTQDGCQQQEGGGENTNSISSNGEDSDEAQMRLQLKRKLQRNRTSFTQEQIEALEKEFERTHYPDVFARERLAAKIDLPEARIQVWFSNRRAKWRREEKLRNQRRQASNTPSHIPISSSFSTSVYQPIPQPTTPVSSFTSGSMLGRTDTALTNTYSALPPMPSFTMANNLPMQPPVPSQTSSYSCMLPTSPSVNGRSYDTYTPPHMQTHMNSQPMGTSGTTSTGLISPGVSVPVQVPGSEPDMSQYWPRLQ
# Method in brief: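 After twenty-four hours of chemical exposure, transfected HepG2 cells are harvested for RNA. Cis-promoter reporter transcripts are amplified, fluorescently labelled and sized by capillary electrophoresis, with gain and loss of signal scored against DMSO.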
# [2] = ATG_PXRE_CIS: Attagene CIS-FACTORIAL HepG2 Assay for human Pregnane X Receptor Element (PXRE) (AID 2282957); conditions: HepG2 Attagene CIS-FACTORIAL PXRE reporter, mRNA; actives raise or lower the signal
# Method in brief: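 Transiently transfected HepG2 cells were dosed and incubated for 24 h. RNA was then isolated, DNase-treated, reverse-transcribed and reporter sequences amplified. Labeled, HpaI-digested fragments were quantified by capillary electrophoresis against DMSO.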
# [3] = ATG_PPRE_CIS: Attagene CIS-FACTORIAL HepG2 Assay for human Peroxisome Proliferator-activated Response Element (PPRE) (AID 2282958); conditions: HepG2 PPRE cis-element reporter, Attagene transcription factor profiling; actives raise or lower the signal
# Method in brief: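 HepG2 cells transiently transfected with multiplexed cis-element reporter units measure endogenous transcription factor activity. After 24 h compound exposure, reporter mRNA is quantified by RT-PCR, 6-FAM labeling, HpaI digestion and capillary electrophoresis; bidirectional fits are made against DMSO baseline.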
# [4] = ATG_RORE_CIS: Attagene CIS-FACTORIAL HepG2 Assay for human RAR-related Orphan Receptor Element (RORE) (AID 2282959); conditions: HepG2 Attagene cis-factorial RORE reporter, mRNA; actives raise or lower the signal
# Method in brief: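 HepG2 cells transiently transfected with multiple cis-element reporter transcription units, exposed to chemical for 24 h. Reporter mRNA quantified by RT-PCR, 6-FAM primer-extension labeling, HpaI digestion and capillary electrophoresis; bidirectional fit versus DMSO baseline.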
# [5] = ATG_Sox_CIS: Attagene CIS-FACTORIAL HepG2 Assay for human SRY-box transcription factor (SOX) (AID 2282960); conditions: HepG2 Attagene cis-factorial SOX reporter, mRNA; actives raise or lower the signal
# Method in brief: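 HepG2 cells transiently transfected with cis-element-driven multiple reporter transcription units, dosed 24 h; reporter mRNA measured by RT-PCR, FAM labelling, HpaI digestion and capillary electrophoresis. Bidirectional fit versus DMSO baseline.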
# [6] = target: Transcription factor Sp1 (Homo sapiens) (UniProt P08047); experiment: ATG_Sp1_CIS: Attagene CIS-FACTORIAL HepG2 Assay for human Specificity Protein 1 (Sp1) (AID 2282961); conditions: HepG2 Sp1 cis-reporter transcription, actives raise or lower the signal
# Sequence of Transcription factor Sp1 (Homo sapiens) (P08047 whole entry, looked up): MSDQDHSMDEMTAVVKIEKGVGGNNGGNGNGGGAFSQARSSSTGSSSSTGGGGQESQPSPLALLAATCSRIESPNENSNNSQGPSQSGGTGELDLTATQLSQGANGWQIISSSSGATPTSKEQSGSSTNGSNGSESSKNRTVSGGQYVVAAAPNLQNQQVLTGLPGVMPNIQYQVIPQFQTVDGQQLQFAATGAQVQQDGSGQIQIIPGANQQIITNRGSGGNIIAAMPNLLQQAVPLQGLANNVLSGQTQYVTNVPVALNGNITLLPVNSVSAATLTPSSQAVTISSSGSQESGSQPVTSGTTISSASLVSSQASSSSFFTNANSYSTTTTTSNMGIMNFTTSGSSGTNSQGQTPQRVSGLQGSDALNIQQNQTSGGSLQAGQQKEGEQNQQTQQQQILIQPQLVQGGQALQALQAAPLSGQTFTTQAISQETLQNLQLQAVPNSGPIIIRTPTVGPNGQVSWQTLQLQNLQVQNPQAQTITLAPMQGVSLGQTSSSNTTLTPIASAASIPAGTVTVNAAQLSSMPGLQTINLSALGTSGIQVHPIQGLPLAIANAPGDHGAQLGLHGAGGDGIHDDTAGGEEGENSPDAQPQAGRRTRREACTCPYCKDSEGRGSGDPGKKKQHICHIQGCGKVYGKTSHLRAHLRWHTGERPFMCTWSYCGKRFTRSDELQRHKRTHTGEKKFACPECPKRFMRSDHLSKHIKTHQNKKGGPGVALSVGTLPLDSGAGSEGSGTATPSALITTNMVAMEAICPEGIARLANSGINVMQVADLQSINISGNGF
# Method in brief: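 HepG2 cells transiently transfected with multiple reporter transcription units driven by cis-regulatory elements; Sp1-responsive reporter mRNA measured 24 h after dosing by RT-PCR and capillary electrophoresis fluorescence, fitted bidirectionally against DMSO baseline.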
# [7] = ATG_SREBP_CIS: Attagene CIS-FACTORIAL HepG2 Assay for human Sterol Regulatory Element Binding (SREBP) (AID 2282962); conditions: HepG2 Attagene cis-factorial SREBP reporter, mRNA; actives raise or lower the signal
# Method in brief: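 Twenty-four hours after chemical dosing of transfected HepG2 cultures, reporter RNA was converted to cDNA, amplified, end-labelled with 6-FAM and resolved by capillary electrophoresis. Responses were fitted relative to DMSO.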
# [8] = target: Signal transducer and activator of transcription 3 (Homo sapiens) (UniProt P40763); experiment: ATG_STAT3_CIS: Attagene CIS-FACTORIAL HepG2 Assay for human Signal Transducer and Activator of Transcription 3 (STAT3) (AID 2282963); conditions: HepG2, Attagene cis-factorial STAT3 reporter transcription; actives raise or lower the signal
# Sequence of Signal transducer and activator of transcription 3 (Homo sapiens) (P40763 whole entry, looked up): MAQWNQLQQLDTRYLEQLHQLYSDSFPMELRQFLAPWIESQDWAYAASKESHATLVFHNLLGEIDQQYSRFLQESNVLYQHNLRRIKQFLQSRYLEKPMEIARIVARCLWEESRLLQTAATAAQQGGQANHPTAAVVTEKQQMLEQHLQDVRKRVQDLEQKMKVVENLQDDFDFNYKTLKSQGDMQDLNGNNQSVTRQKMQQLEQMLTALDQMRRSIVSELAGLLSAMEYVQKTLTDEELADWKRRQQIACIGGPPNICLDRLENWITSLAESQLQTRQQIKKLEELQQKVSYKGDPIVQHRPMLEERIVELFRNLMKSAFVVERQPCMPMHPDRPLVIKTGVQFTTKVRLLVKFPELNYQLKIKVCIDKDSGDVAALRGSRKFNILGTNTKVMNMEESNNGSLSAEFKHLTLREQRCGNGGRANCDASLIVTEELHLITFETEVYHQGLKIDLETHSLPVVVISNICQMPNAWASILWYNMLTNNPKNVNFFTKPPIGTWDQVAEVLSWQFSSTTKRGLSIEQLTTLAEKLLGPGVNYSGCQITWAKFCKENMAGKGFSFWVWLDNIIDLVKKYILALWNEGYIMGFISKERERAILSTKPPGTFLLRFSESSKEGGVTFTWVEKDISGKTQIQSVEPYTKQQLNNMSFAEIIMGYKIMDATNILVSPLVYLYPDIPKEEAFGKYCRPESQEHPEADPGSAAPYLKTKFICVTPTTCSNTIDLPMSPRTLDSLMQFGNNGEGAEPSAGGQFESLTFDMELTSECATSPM
# Method in brief: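 Values derive from bidirectional fits relative to DMSO of reporter mRNA levels, measured by RT-PCR with capillary electrophoresis, in HepG2 cells carrying transiently transfected cis-regulated reporter units and exposed 24 h.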
# [9] = ATG_TA_CIS: Attagene CIS-FACTORIAL HepG2 Assay for human TA Basal Promoter (AID 2282964); conditions: HepG2 Attagene CIS-factorial TA basal promoter reporter; actives raise or lower the signal
# Method in brief: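 Transient MRTU transfection of HepG2 preceded 24 h compound exposure. Reporter mRNA levels were then read by RT-PCR with capillary electrophoresis, and this background-control endpoint was fitted bidirectionally to DMSO.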
# [10] = ATG_TCF_b_cat_CIS: Attagene CIS-FACTORIAL HepG2 Assay for human T-Cell-Factor with beta-catenin (TCF/b-cat) (AID 2282965); conditions: HepG2 TCF/beta-catenin cis-reporter transcription, actives raise or lower the signal
# Method in brief: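 HepG2 cells transiently transfected with cis-promoter-driven multiplexed reporter units; reporter mRNA measured 24 h after dosing by RT-PCR, FAM labelling, HpaI digestion and capillary electrophoresis. Bidirectional fitting relative to DMSO baseline.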
Structure (SMILES),outcome [1],AC50 [2],AC50 [3],outcome [4],outcome [5],outcome [6],outcome [7],outcome [8],outcome [9],outcome [10],outcome [3],AC50 [4],outcome [2],AC50 [7],AC50 [5],AC50 [1],AC50 [6],AC50 [8],AC50 [9]
CC(C)(C)C(=O)C(Oc1ccc(Cl)cc1)n1cncn1 (stereo not given),inactive,5.02 µM (active),50 µM (active),inactive,inactive,inactive,inactive,inactive,inactive,inactive,,,,,,,,,
CCOc1nc(C(Cl)(Cl)Cl)ns1,inactive,33.5 µM (active),,,inactive,inactive,inactive,inactive,inactive,inactive,inactive,70.3 µM (active),,,,,,,
Cc1nc(N(C)C)nc(OC(=O)N(C)C)c1C,inactive,50 µM (active),,inactive,inactive,inactive,inactive,inactive,inactive,inactive,inactive,,,,,,,,
CC(C)C1(C)N=C(c2ncccc2C(=O)O)NC1=O (stereo not given),inactive,,,inactive,inactive,inactive,inactive,inactive,inactive,inactive,inactive,,inactive,,,,,,
Nc1c(Cl)c(Cl)nc(C(=O)O)c1Cl,inactive,69.5 µM (active),,inactive,inactive,inactive,inactive,inactive,inactive,inactive,inactive,,,,,,,,
CS(=O)(=O)c1ccc(C(=O)C2C(=O)CCCC2=O)c([N+](=O)[O-])c1,inactive,,,inactive,inactive,inactive,inactive,inactive,inactive,inactive,inactive,,inactive,,,,,,
CCN(CC)C(=O)C(C)Oc1cccc2ccccc12 (stereo not given),inactive,0.163 µM (active),50 µM (active),,inactive,inactive,,inactive,inactive,inactive,,28 µM (active),,28.8 µM (active),,,,,
O=c1n(Cl)c(=O)n(Cl)c(=O)n1Cl,inactive,50 µM (active),,inactive,inactive,inactive,inactive,inactive,inactive,inactive,inactive,,,,,,,,
C=C(C)CN(CC)c1c([N+](=O)[O-])cc(C(F)(F)F)cc1[N+](=O)[O-],inactive,9.5 µM (active),,inactive,inactive,inactive,inactive,inactive,inactive,inactive,inactive,,,,,,,,
COP(=S)(OC)Oc1ccc([N+](=O)[O-])c(C)c1,inactive,13.5 µM (active),50 µM (active),,inactive,inactive,,inactive,inactive,inactive,,50 µM (active),,14 µM (active),,,,,
CSC(=O)c1c(C(F)F)nc(C(F)(F)F)c(C(=O)SC)c1CC(C)C,inactive,0.451 µM (active),,inactive,inactive,inactive,inactive,inactive,inactive,inactive,inactive,,,,,,,,
N#CN=C1SCCN1Cc1ccc(Cl)nc1,inactive,50 µM (active),,inactive,inactive,inactive,inactive,inactive,inactive,inactive,inactive,,,,,,,,
CC(C)N1C(=O)N(c2ccccc2)CSC1=NC(C)(C)C,inactive,0.666 µM (active),,inactive,inactive,inactive,inactive,inactive,inactive,inactive,inactive,,,,,,,,
N#Cc1c[nH]cc1-c1cccc2c1OC(F)(F)O2,inactive,11.6 µM (active),13.2 µM (active),inactive,,inactive,inactive,inactive,inactive,inactive,,,,,3.85 µM (active),,,,
COC(=O)N(C(=O)N1CO[C@@]2(C(=O)OC)Cc3cc(Cl)ccc3C2=N1)c1ccc(OC(F)(F)F)cc1,inactive,1.24 µM (active),,,inactive,inactive,,inactive,inactive,inactive,inactive,13.2 µM (active),,5.39 µM (active),,,,,
COCC(=O)N(c1c(C)cccc1C)C(C)C(=O)OC (stereo not given),inactive,9.28 µM (active),,inactive,inactive,inactive,inactive,inactive,inactive,inactive,inactive,,,,,,,,
CC1(C)C(C(=O)OC(C#N)c2cccc(Oc3ccccc3)c2)C1(C)C (stereo not given),inactive,1.74 µM (active),11 µM (active),inactive,inactive,inactive,inactive,inactive,inactive,inactive,,,,,,,,,
CC(C)Oc1cccc(NC(=O)c2ccccc2C(F)(F)F)c1,inactive,4.22 µM (active),21.3 µM (active),,inactive,inactive,inactive,inactive,inactive,inactive,,33.6 µM (active),,,,,,,

Structure (SMILES),outcome [1],AC50 [2],AC50 [3],outcome [4],outcome [5],outcome [6],outcome [7],outcome [8],outcome [9],outcome [10],outcome [3],AC50 [4],outcome [2],AC50 [7],AC50 [5],AC50 [1],AC50 [6],AC50 [8],AC50 [9]
Cc1cnc(C2=NC(C)(C(C)C)C(=O)N2)c(C(=O)O)c1 (stereo not given),inactive,24.8 µM (active),,inactive,inactive,inactive,inactive,inactive,inactive,inactive,inactive,,,,,,,,
COCc1cnc(C2=NC(C)(C(C)C)C(=O)N2)c(C(=O)O)c1 (stereo not given),inactive,,,inactive,inactive,inactive,inactive,inactive,inactive,inactive,inactive,,inactive,,,,,,
CO/N=C(/C1=NOCCO1)c1ccccc1Oc1ncnc(Oc2ccccc2Cl)c1F,,0.483 µM (active),,inactive,inactive,inactive,,inactive,inactive,inactive,inactive,,,1.25 µM (active),,9.47 µM (active),,,
CCOC(=O)C(C)OC(=O)c1cc(Oc2ccc(C(F)(F)F)cc2Cl)ccc1[N+](=O)[O-] (stereo not given),inactive,7.84 µM (active),11.7 µM (active),,inactive,inactive,,inactive,inactive,inactive,,50 µM (active),,19.3 µM (active),,,,,
CCN(CC)c1nc(C)cc(OP(=S)(OC)OC)n1,inactive,3.38 µM (active),34.1 µM (active),,inactive,inactive,inactive,inactive,inactive,inactive,,20 µM (active),,,,,,,
COCC(C)N(C(=O)CCl)c1c(C)csc1C (stereo not given),inactive,1.06 µM (active),,inactive,inactive,inactive,,inactive,inactive,inactive,inactive,,,5.88 µM (active),,,,,
O=C(Nc1ccccc1-c1ccc(Cl)cc1)c1cccnc1Cl,inactive,4.77 µM (active),,inactive,inactive,,inactive,inactive,inactive,inactive,inactive,,,,,,19.8 µM (active),,
Cc1cc(C)nc(Nc2ccccc2)n1,inactive,,16.7 µM (active),inactive,inactive,inactive,,inactive,inactive,inactive,,,inactive,23 µM (active),,,,,
Clc1nc(Cl)nc(Nc2ccccc2Cl)n1,inactive,39.7 µM (active),18.7 µM (active),inactive,inactive,inactive,inactive,inactive,inactive,inactive,,,,,,,,,
COC(=O)c1c(C(F)F)nc(C(F)(F)F)c(C2=NCCS2)c1CC(C)C,inactive,0.123 µM (active),50 µM (active),,inactive,inactive,inactive,inactive,inactive,inactive,,26.8 µM (active),,,,,,,
CN=C=S,inactive,,18.3 µM (active),inactive,inactive,,,inactive,inactive,inactive,,,inactive,13.1 µM (active),,,13.3 µM (active),,
CCCCC(O)(Cn1cncn1)c1ccc(Cl)cc1Cl (stereo not given),,13 µM (active),,,inactive,inactive,inactive,,,inactive,inactive,24.7 µM (active),,,,31 µM (active),,50 µM (active),65 µM (active)
Nc1cnn(-c2ccccc2)c(=O)c1Cl,inactive,81.5 µM (active),,inactive,inactive,inactive,inactive,inactive,inactive,inactive,inactive,,,,,,,,
COP(=S)(OC)SCn1nnc2ccccc2c1=O,inactive,5.87 µM (active),,,inactive,,,inactive,inactive,inactive,inactive,31 µM (active),,19.8 µM (active),,,32.5 µM (active),,
COC(=O)NC(=S)Nc1ccccc1NC(=S)NC(=O)OC,inactive,7.61 µM (active),34 µM (active),inactive,inactive,inactive,inactive,inactive,inactive,inactive,,,,,,,,,
N#Cc1c(Cl)cccc1Cl,inactive,21.6 µM (active),,inactive,inactive,inactive,inactive,inactive,inactive,inactive,inactive,,,,,,,,
CCCCC(C#N)(Cn1cncn1)c1ccc(Cl)cc1 (stereo not given),inactive,13.8 µM (active),,inactive,inactive,inactive,,inactive,inactive,inactive,inactive,,,12.6 µM (active),,,,,
